# According to PubChem BioAssay (EPA / NIEHS):
# Several values for one entry are separate records, joined by “and”; a condition that tells them apart may be missing. Identical values can stand only once. Records with an inconclusive call do not appear. Where a structure was tested more than once in an assay, its records may differ in their call. Activity calls are given as the source filed them. Rule for the calls: active = hit-call score of the fitted dose curve at least 0.9, where 1 is the maximum; inconclusive = response in the unintended direction; inactive = score below 0.9.
# What was measured:
# [1] = TOX21_p53_BLA_p2_viability: Viability Assessment in the Tox21 HCT-116 p53 Agonism Beta-lactamase Assay, Phase 2 (AID 2283591);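 note: actives lower the ATP signal meaning cytotoxicity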
# Method in brief: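 Cytotoxicity readout: CellTiter-Glo ATP luminescence, 30 min at room temperature, after the beta-lactamase read. Cells were HCT116 exposed 16 h at 37C to compounds pin-transferred at 217-fold dilution from DMSO stocks.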
# [2] = molecular target: Cellular tumor antigen p53 (Homo sapiens) (UniProt P04637); experiment: TOX21_p53_BLA_p2_ratio: Tox21 HCT-116 p53 Agonism Beta-lactamase Assay, Ratio, Phase 2 (AID 2283592)
# Method in brief: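 First, HCT116 reporter cells settle for 5 h at 37C. Next, DMSO compound solutions are pinned in (217-fold dilution) and left 16 h. Finally, CCF4-AM substrate is loaded 2 h at room temperature and the 460/530 nm ratio read.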
# [3] = TOX21_p53_BLA_p3_viability: Viability Assessment in the Tox21 HCT-116 p53 Agonism Beta-lactamase Assay, Phase 3 (AID 2283593);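 note: cells exposed to compound for 16 h before reading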
# Method in brief: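 Cellular ATP was quantified by CellTiter-Glo luminescence, read after 30 min at room temperature. Beforehand, HCT116 cells (4000/well) received compound 5 h post-seeding, 217-fold diluted from DMSO, then incubated 16 h at 37C.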
# [4] = molecular target: Cellular tumor antigen p53 (Homo sapiens) (UniProt P04637); experiment: TOX21_p53_BLA_p3_ratio: Tox21 HCT-116 p53 Agonism Beta-lactamase Assay, Ratio, Phase 3 (AID 2283596)
# Method in brief: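 Cells were seeded at 4000/well, rested 5 h at 37C, then dosed with DMSO compound solutions (217-fold dilution) for 16 h. CCF4-AM substrate was loaded for 2 h at room temperature, and the 460/530 nm emission ratio was fitted for gain of signal versus DMSO.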
# [5] = TOX21_p53_BLA_p4_viability: Viability Assessment in the Tox21 HCT-116 p53 Agonism Beta-lactamase Assay, Phase 4 (AID 2283597);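 note: hits lower the luminescence signal meaning cytotoxicity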
# Method in brief: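 4000 HCT116 cells per well; 5 h attachment; compounds from DMSO, 217-fold dilution; 16 h at 37C. Then CCF4-AM, 2 h RT, followed by CellTiter-Glo, 30 min RT, luminescence. Decrease = cytotoxicity.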
# [6] = molecular target: Cellular tumor antigen p53 (Homo sapiens) (UniProt P04637); experiment: TOX21_p53_BLA_p5_ratio: Tox21 HCT-116 p53 Agonism Beta-lactamase Assay, Ratio, Phase 5 (AID 2283599)
# Method in brief: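 Beta-lactamase reporter ratio (blue 460 nm over green 530 nm, 405 nm excitation) after 2 h CCF4-AM loading, in HCT-116 cells exposed 16 h at 37 C to compounds pinned at 217-fold dilution. Increases relative to DMSO baseline scored.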
# [7] = TOX21_p53_BLA_p5_viability: Viability Assessment in the Tox21 HCT-116 p53 Agonism Beta-lactamase Assay, Phase 5 (AID 2283600)
# Method in brief: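 Decreased CellTiter-Glo luminescence denotes lost viability. Exposure: 16 h at 37C, 5% CO2, with compounds from DMSO stocks diluted 217-fold in wells of 4000 cells.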
# [8] = molecular target: Cellular tumor antigen p53 (Homo sapiens) (UniProt P04637); experiment: TOX21_p53_BLA_p4_ratio: Tox21 HCT-116 p53 Agonism Beta-lactamase Assay, Ratio, Phase 4 (AID 2283601)
# Method in brief: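 Signal is the blue/green (460nm/530nm) ratio of cleaved versus uncleaved CCF4-AM substrate, read after 2 h substrate loading. Cells were HCT116 carrying the p53-responsive beta-lactamase reporter, dosed 16 h at 37C, 5% CO2; CellTiter-Glo measured in parallel.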
# [9] = ATG_XTT_Cytotoxicity: Cytotoxicity Assessment in the Attagene TRANS-FACTORIAL HepG2 Assay (AID 2283584)
# Method in brief: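 HepG2 cells transiently transfected with GAL4-UAS multiple reporter units, dosed 24 h; cytotoxicity read by XTT as loss of signal versus DMSO baseline.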
# [10] = ACEA_AR_agonist_AUC_viability: ACEA Biosciences xCELLigence Real-Time Cell Analysis on Androgen Receptor Agonism for Viability (AID 2283775);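 for AC50: viability read 80 hours after compound addition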
# Method in brief: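 Viability endpoint from xCELLigence impedance in 22Rv1 prostate cells at 80 h. Eight-point series, 100 uM maximum final.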
# [11] = test system: Thyroperoxidase (TPO), gene 54314; experiment: CCTE_Simmons_AUR_rTPO: CCTE's Amplex UltraRed Assay for Thyroperoxidase (TPO) Inhibition, Simmons Lab (AID 2283662);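 for AC50: potency for loss of signal meaning inhibition of peroxidase activity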
# Method in brief: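 Rat thyroid microsomes (5 ug protein) were incubated with test compound (8 concentrations, 5 nM–87.5 uM final, 0.5% DMSO), 25 uM Amplex UltraRed and 300 uM H2O2 in 200 mM phosphate buffer for 30 min at 37C in the dark; fluorescence read at 544/590 nm.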
# [12] = CCTE_Simmons_CellTiterGLO_HEK293T: Viability Assessment in CCTE's Assays for Thyroperoxidase (TPO) Inhibition, Simmons Lab (AID 2283665);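 for AC50: cells exposed to compound for 24 h before readout; actives reduce ATP signal below DMSO vehicle meaning cytotoxicity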
# Method in brief: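 ATP depletion measured in HEK293T cells after 24 h dosing (8 concentrations, 5 nM–87.5 uM final; DMSO 0.5%) using CellTiter-Glo luminescence; curves fit for loss of signal against DMSO baseline.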
# [13] = molecular target: Luciferin 4-monooxygenase (Photinus pyralis) (UniProt P08659); experiment: CCTE_Simmons_QuantiLum_inhib_2: CCTE's Firefly Luciferase Inhibition Assay, Simmons Lab (AID 2283767);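 for AC50: potency for inhibitors that lower luciferase luminescence relative to DMSO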
# Method in brief: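 Eight-point titrations of each chemical, 5 nM–87.5 uM final in 0.5% DMSO, were run in three biological replicates against recombinant luciferase for 30 min at 37C. Bioluminescence signal loss, read on reagent injection, gave the inhibition endpoint.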
# Sequence of Cellular tumor antigen p53 (Homo sapiens) (P04637 whole entry, looked up): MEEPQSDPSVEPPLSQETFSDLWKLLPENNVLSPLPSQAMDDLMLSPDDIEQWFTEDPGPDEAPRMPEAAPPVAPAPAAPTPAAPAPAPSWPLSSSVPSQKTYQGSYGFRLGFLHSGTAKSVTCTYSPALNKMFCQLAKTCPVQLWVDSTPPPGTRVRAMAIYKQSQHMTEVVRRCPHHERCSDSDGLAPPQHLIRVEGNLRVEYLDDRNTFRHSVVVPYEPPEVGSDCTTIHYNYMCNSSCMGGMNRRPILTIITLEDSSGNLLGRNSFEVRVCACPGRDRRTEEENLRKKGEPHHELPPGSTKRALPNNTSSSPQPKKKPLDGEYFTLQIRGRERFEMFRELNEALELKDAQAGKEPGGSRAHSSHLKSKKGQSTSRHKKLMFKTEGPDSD
# Sequence of Luciferin 4-monooxygenase (Photinus pyralis) (P08659 whole entry, looked up): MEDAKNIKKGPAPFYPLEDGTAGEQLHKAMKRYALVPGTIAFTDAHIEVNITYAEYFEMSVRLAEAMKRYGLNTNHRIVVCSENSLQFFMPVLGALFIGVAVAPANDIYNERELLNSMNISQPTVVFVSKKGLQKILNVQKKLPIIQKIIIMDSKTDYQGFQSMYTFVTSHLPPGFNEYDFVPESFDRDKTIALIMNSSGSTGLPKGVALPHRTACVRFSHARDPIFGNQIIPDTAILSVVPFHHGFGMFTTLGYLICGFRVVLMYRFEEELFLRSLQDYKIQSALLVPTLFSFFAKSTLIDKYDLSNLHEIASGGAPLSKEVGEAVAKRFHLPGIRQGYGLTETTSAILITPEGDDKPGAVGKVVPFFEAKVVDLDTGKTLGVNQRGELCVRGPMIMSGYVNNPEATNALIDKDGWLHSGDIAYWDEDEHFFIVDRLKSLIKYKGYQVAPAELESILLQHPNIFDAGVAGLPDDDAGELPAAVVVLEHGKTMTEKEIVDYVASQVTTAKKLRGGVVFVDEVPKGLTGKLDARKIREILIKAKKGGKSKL
smiles,measurement,setting,value
Cc1cc(=O)n(-c2ccccc2)n1C,outcome,[1],inactive
same,outcome,[2],inactive
same,outcome,[3],inactive
same,outcome,[4],inactive
same,outcome,[5],inactive
same,outcome,[6],inactive
same,outcome,[7],inactive
same,outcome,[8],inactive
NCCCN1CCN(CCCN)CC1,outcome,[1],inactive
same,outcome,[2],inactive
same,outcome,[3],inactive
same,outcome,[4],inactive
same,outcome,[5],inactive
same,outcome,[8],inactive
O=c1cc(-c2ccccc2)oc2ccccc12,outcome,[9],inactive
same,outcome,[10],inactive
c1ccc2c(c1)ccc1cc3c(ccc4ccccc43)cc12,outcome,[1],inactive
same,outcome,[2],inactive
same,outcome,[4],inactive
same,outcome,[5],inactive
same,outcome,[6],inactive
same,outcome,[7],inactive
same,outcome,[8],inactive
same,outcome,[11],inactive
same,outcome,[12],inactive
same,AC50,[13],0.105 µM (active)
same,AC50,[10],0.341 µM (active)
CCOC(=O)CC,outcome,[1],inactive
same,outcome,[2],inactive
same,outcome,[3],inactive
same,outcome,[6],inactive
same,outcome,[7],inactive
same,outcome,[8],inactive
same,outcome,[10],inactive
COC(=O)c1ccc2cc(C(=O)OC)ccc2c1,outcome,[1],inactive
same,outcome,[2],inactive
same,outcome,[3],inactive
same,outcome,[5],inactive
same,outcome,[6],inactive
same,outcome,[7],inactive
same,outcome,[8],inactive
CC(C)c1ccc2c(c1)CC[C@H]1[C@](C)(CN)CCC[C@]21C,AC50,[1],42.6 µM (active)
same,AC50,[2],47.1 µM (active)
same,AC50,[4],72.5 µM (active)
same,AC50,[5],49.6 µM (active)
same,AC50,[6],78.5 µM (active)
same,AC50,[7],63.5 µM (active)
same,AC50,[8],85.8 µM (active)
O=C(O)CCCC[C@@H]1SC[C@@H]2NC(=O)N[C@@H]21,outcome,[9],inactive
same,outcome,[10],inactive
O=c1[nH]nc(-c2ccc([N+](=O)[O-])o2)o1,outcome,[1],inactive
same,outcome,[3],inactive
same,outcome,[4],inactive
same,outcome,[5],inactive
same,outcome,[6],inactive
same,outcome,[7],inactive
same,outcome,[8],inactive
C=C[C@](C)(O)CC[C@@H]1[C@@]2(C)CCCC(C)(C)[C@@H]2CC[C@@]1(C)O,AC50,[1],47.1 µM (active)
same,AC50,[2],86 µM (active)
same,AC50,[3],64.6 µM (active)
same,AC50,[4],85.2 µM (active)
same,AC50,[5],15.8 µM (active)
same,AC50,[6],87.1 µM (active)
same,AC50,[7],67.5 µM (active)
same,outcome,[8],inactive
CCOC(=O)Cc1cccc2ccccc12,outcome,[1],inactive
same,outcome,[2],inactive
same,outcome,[3],inactive
same,outcome,[5],inactive
same,outcome,[6],inactive
same,outcome,[8],inactive
N=c1ccn2c(n1)O[C@H]1[C@H](O)[C@@H](CO)O[C@H]12,outcome,[1],inactive
same,AC50,[2],1 µM (active) and 2.41 µM (active)
same,outcome,[3],inactive
same,AC50,[4],2.17 µM (active) and 3.17 µM (active)
same,outcome,[5],inactive
same,outcome,[7],inactive
same,AC50,[8],1.27 µM (active) and 1.19 µM (active)
SCCc1cnccn1,outcome,[1],inactive
same,AC50,[2],45.1 µM (active)
same,outcome,[3],inactive
same,AC50,[4],21.6 µM (active)
same,outcome,[5],inactive
same,AC50,[6],35.7 µM (active)
O=C(/C=C/C=C/c1ccc2c(c1)OCO2)N1CCCCC1,outcome,[1],inactive
same,outcome,[2],inactive
same,outcome,[3],inactive
same,outcome,[5],inactive
same,outcome,[6],inactive
same,outcome,[8],inactive
Cc1cc(C)c(C)cc1C,outcome,[2],inactive
same,outcome,[4],inactive
same,outcome,[6],inactive
same,outcome,[7],inactive
same,outcome,[8],inactive
OC1CCCC1,outcome,[10],inactive
CC(C)(C)c1ccc(-c2ccc(C(C)(C)C)cc2)cc1,outcome,[11],inactive
same,outcome,[13],inactive
same,outcome,[10],inactive
COC(=O)/C=C/C(C)=C\C=C\C(C)=C\C=C\C=C(C)\C=C\C=C(C)\C=C\C(=O)O,outcome,[4],inactive
same,outcome,[5],inactive
same,outcome,[6],inactive
Cc1ccc2c(c1)C(=O)c1ccccc1C2=O,outcome,[2],inactive
same,outcome,[3],inactive
same,outcome,[4],inactive
same,outcome,[6],inactive
same,outcome,[7],inactive
C=CCOc1c(Br)cc(Br)cc1Br,outcome,[1],inactive
same,outcome,[3],inactive
same,outcome,[4],inactive
same,outcome,[6],inactive
same,outcome,[7],inactive
same,outcome,[8],inactive
C=C1[C@H]2CC[C@@H]3[C@H]2C(C)(C)CCC[C@]13C,outcome,[4],inactive
same,outcome,[5],inactive
CC(C)(C)c1ccc(N)cc1,AC50,[11],0.106 µM (active)
same,outcome,[12],inactive
same,outcome,[13],inactive
CCOc1ccc(N)c([N+](=O)[O-])c1,outcome,[2],inactive
same,outcome,[3],inactive
same,outcome,[6],inactive
same,outcome,[7],inactive
O=C1CCCC(=O)O1,outcome,[2],inactive
same,outcome,[5],inactive
same,outcome,[7],inactive
same,outcome,[8],inactive
Nc1ncn([C@@H]2O[C@H](CO)[C@@H](O)[C@H]2O)c(=O)n1,outcome,[1],inactive
same,AC50,[4],13.4 µM (active)
same,outcome,[4],inactive
same,AC50,[5],1.15 µM (active) and 514 nM (active)
same,AC50,[6],3.88 µM (active) and 6.69 µM (active)
same,outcome,[7],inactive
same,AC50,[8],13.6 µM (active) and 6.66 µM (active)
CCCCC/C=C\CCC=O,outcome,[3],inactive
same,outcome,[4],inactive
same,outcome,[5],inactive
same,outcome,[6],inactive
same,outcome,[8],inactive
same,AC50,[10],16.6 µM (active)
CC(=O)OCCC1CCCCC1,outcome,[2],inactive
same,outcome,[3],inactive
same,outcome,[4],inactive
same,outcome,[5],inactive
O=C1OC(=O)c2cc(Oc3ccc4c(c3)C(=O)OC4=O)ccc21,outcome,[1],inactive
same,outcome,[3],inactive
same,outcome,[4],inactive
same,outcome,[5],inactive
same,outcome,[7],inactive
same,outcome,[8],inactive
Cc1ccc(N/N=c2\c(=O)cc/c(=N/Nc3ccc(S(=O)(=O)O)cc3)c2=O)c(C)c1,outcome,[1],inactive
same,outcome,[3],inactive
same,outcome,[5],inactive
same,outcome,[6],inactive
same,outcome,[7],inactive
same,outcome,[8],inactive
same,AC50,[11],28.9 µM (active)
same,AC50,[12],76.6 µM (active)
same,AC50,[13],53.8 µM (active)
CC/C=C\C/C=C\C/C=C\CCCCCCCC(=O)O,AC50,[11],28.7 µM (active)
same,outcome,[12],inactive
same,outcome,[13],inactive
same,outcome,[10],inactive
CCN(Cc1cccc(S(=O)(=O)O)c1)c1ccc(C(=C2C=CC(=[N+](CC)Cc3cccc(S(=O)(=O)[O-])c3)C=C2)c2ccccc2)cc1,outcome,[5],inactive
same,outcome,[6],inactive
same,outcome,[8],inactive
CCCCCCCC[N+](C)(CCCCCCCC)CCCCCCCC,AC50,[11],23.7 µM (active)
same,AC50,[12],7.14 µM (active)
same,AC50,[13],86 µM (active)
same,AC50,[10],1.03 µM (active)
